Experiment [1] in a line: BET inhibitor-based combinations targeting novel dependencies in MECOM-rearranged (r) AML: SET-2 cell line (AID 2202231).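 For viability: plate controls were DMSO treated cells for no effect and wells without cells for full effect.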 Note: nearly all actives have a fitted effect of over 35% in size. Note: potency is the fitted concentration of half-maximal effect. The note with it: SET-2 AML cells viability, CellTiter-Glo luminescence, 48 h; viability: active compounds read low, concentration not given here. A digest of the protocol:
(§1)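 Viability of cells (500 per well) is scored by luminescent CellTiter-Glo at 48 hr post-dosing. Eleven-point titrations are normalized to DMSO and empty controls and reduced to AUC values.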
A general note: ATP-based viability assays read luminescence as a measure of living cells.

Experiment [2] can be described thus: BET inhibitor-based combinations targeting novel dependencies in MECOM-rearranged (r) AML: UCSD-AML1 cell line (AID 2202235). Note: nearly all actives have a fitted effect of over 40% in size. Note: potency is the fitted concentration of half-maximal effect. The method in brief:
(§2)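 Using pin-tool transfer, drugs were added in 11 doses to cells (500/well), incubated 48 hr, and assessed with CellTiter-Glo. Z-AUC is a mean-centring transformation applied separately to each screened line.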

The nature of experiment [3]: BET inhibitor-based combinations targeting novel dependencies in MECOM-rearranged (r) AML: AML-191 cell line (AID 2202236; note: nearly all actives have a fitted effect of over 35% in size; note: potency is the fitted concentration of half-maximal effect). A digest of the protocol:
as §1

Experiment [4] in a line: BET inhibitor-based combinations targeting novel dependencies in MECOM-rearranged (r) AML: AML-194 cell line (AID 2202237;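 note: plate controls were vehicle wells for no effect and wells without cells for full effect; nearly all actives have a fitted effect of over 40% in size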). The method in brief: as §1
Experiment [5] can be described thus: BET inhibitor-based combinations targeting novel dependencies in MECOM-rearranged (r) AML: OCI-AML3 cell line (AID 2202232). Note: potency is the fitted concentration of half-maximal effect; nearly all actives have a fitted effect of over 35% in size. The note with it: Potency: OCI-AML3 viability. The method in brief: as §1
The nature of experiment [6]: BET inhibitor-based combinations targeting novel dependencies in MECOM-rearranged (r) AML: MV-4-11 cell line (AID 2202233). Note: potency is the fitted concentration of half-maximal effect; nearly all actives have a fitted effect of over 45% in size. The method in brief: as §2
Experiment [7] can be described thus: BET inhibitor-based combinations targeting novel dependencies in MECOM-rearranged (r) AML: HNT-34 cell line (AID 2202234). Note: potency is the fitted concentration of half-maximal effect; nearly all actives have a fitted effect of over 35% in size. The method in brief: as §2

Our source for the viability and Potency values is PubChem BioAssay (NCATS).

SMILES strings stand for the structures. Records with an inconclusive call do not appear. Unmarked numbers belong to inactive results. The source made the active and inactive calls. Calls come from the whole dose curve; as a rule, active = well fitted curve in the direction sought with a large enough effect; inconclusive = small, poorly fitted or top-dose-only effect, or another doubt; inactive = no such curve, though single readings can be large; an effect the other way counts as inactive or inconclusive.

Usually viability stands for a read-out of living cells in per cent, often relative to untreated cells.

For `COC[C@@H](c1ccc(C(F)(F)F)cc1)N1CCN(C2(C)CCN(C(=O)c3c(C)ncnc3C)CC2)C[C@@H]1C`, the viability in experiment [1] was 111%. Besides, the Potency entry in experiment [2], in experiment [3] and in experiment [4] was “inactive” in each case.
Regarding `COc1ccc(-c2ccc3c(N4CCOC[C@@H]4C)nc(N4CCOC[C@@H]4C)nc3n2)cc1CO`, the results for the Potency in experiment [5] and in experiment [6] were 0.148 µM (active) and 0.132 µM (active), respectively.
For `CONC(=O)Nc1ccc(-c2sc3c(c2CN(C)Cc2ccccc2)c(=O)n(-c2ccccc2)c(=O)n3Cc2c(F)cccc2F)cc1`, the viability in experiment [1] was 104%. For the same molecule, the Potency entry in experiment [2] and in experiment [3] was “inactive” each time.
As for `C[C@@H]1CC2C3C[C@H](F)C4=CC(=O)C=C[C@]4(C)[C@@]3(F)[C@@H](O)C[C@]2(C)[C@@]1(OC(=O)c1ccco1)C(=O)SCF` (stereo partly specified), the Potency in experiment [5] and in experiment [6] was 20.9 µM (active) throughout.
Regarding `COC(=O)N(CC(=O)O)Cc1cccc(OCc2nc(-c3ccc(Cl)cc3)oc2C)c1`, in experiment [1], the viability is 89%. Moreover, the Potency entry in experiment [2], in experiment [3] and in experiment [4] was “inactive” each time.
Take `CCOC(=O)c1ccc(C#Cc2ccc3c(c2)C(C)(C)CCS3)nc1`: the viability in experiment [1] is 106%. For the same molecule, the Potency entry in experiment [2] and in experiment [4] was “inactive” throughout. For the same molecule, the Potency in experiment [3] was 8.33 µM (active).
As for `O=c1[nH]nc2c3c(cccc13)NC(CN1Cc3ccccc3C1)=N2`, the Potency in experiment [5] and in experiment [6] was 16.6 µM (active) throughout.
Turning to `Nc1ncn([C@H]2C[C@H](O)[C@@H](CO)O2)c(=O)n1`, the Potency in experiment [5] was 0.417 µM (active); in experiment [6] it was 0.332 µM (active).
Consider `CO[C@H]1/C=C/O[C@@]2(C)Oc3c(C)c(O)c4c(O)c(c(/C=N/N5CCN(C)CC5)c(O)c4c3C2=O)NC(=O)/C(C)=C\C=C\[C@H](C)[C@H](O)[C@@H](C)[C@@H](O)[C@@H](C)[C@H](OC(C)=O)[C@@H]1C`, for which the viability in experiment [1] was 90.8%. The Potency entry in experiment [2], in experiment [3] and in experiment [4] was “inactive” throughout.
`COc1ccc(S(=O)(=O)NCc2ccc(C(=O)NCCc3ccc(Cl)cn3)cc2)cc1`: the viability in experiment [1] was 98%. The Potency entry in experiment [2], in experiment [3] and in experiment [4] was “inactive” throughout.
As to `C=C1CCC[C@]2(C)C=C3OC(=O)C(C)=C3C[C@@H]12`, in experiment [1], the viability is 112%. For the same molecule, the Potency result in experiment [2] and in experiment [4] was “inactive” each time.
Consider `CCOC(=O)c1c(CSc2ccccc2)n(C)c2cc(Br)c(O)c(CN(C)C)c12`, for which the Potency was 11.8 µM (active) in experiment [5], 18.6 µM (active) in experiment [6] and 11.8 µM (active) in experiment [7].
Take `O=C(Nc1cccc(C(F)(F)F)c1)c1cccc2cc(Oc3cc(CO)ncn3)ccc12`: the viability in experiment [1] was 103%. For the same molecule, the Potency result in experiment [2], in experiment [3] and in experiment [4] was “inactive” throughout.
In the case of `CC/C(=C(/CC)c1ccc(O)cc1)c1ccc(O)cc1`, the Potency in experiment [1] is 20.9 µM (active). In addition, the Potency result in experiment [2] is “inactive”.
For the molecule `Cc1cc(-c2ccc(CC(=O)Nc3ccc(-c4cccnc4)cc3)cc2)ccn1`, the Potency in experiment [1] was 16.6 µM (active); in experiment [3], 9.34 µM (active).
For the molecule `CC[C@H]1OC(=O)[C@H](C)[C@@H](O[C@H]2C[C@@](C)(OC)[C@@H](O)[C@H](C)O2)[C@H](C)[C@@H](O[C@@H]2O[C@H](C)C[C@H](N(C)C)[C@H]2O)[C@](C)(O)C[C@@H](C)CN(C)[C@H](C)[C@@H](O)[C@]1(C)O`, the Potency in experiment [1] was 0.468 µM (active). In addition, in experiment [2], the Potency result was “inactive”.
Take `CCNC(=O)Nc1ccc(-c2nc3c(c(N4CCOC[C@@H]4C)n2)CCN(C2COC2)C3)cc1`: the Potency in experiment [5] was 1.48 µM (active); in experiment [6], 1.32 µM (active); in experiment [7], 1.05 µM (active).
In the case of `CN1CCN(C(=O)c2ccc(-c3ccc4c(C=O)c(O)ccc4c3)s2)CC1`, the Potency in experiment [5] is 26.3 µM (active).
`C=CC(=O)Nc1ccc(F)c(-c2ncnc3[nH]cc(C(=O)OCC)c23)c1`: in experiment [1], the viability is 83.4%. Further, the Potency entry in experiment [2], in experiment [3] and in experiment [4] was “inactive” each time.
`COc1ccc(/C=C\c2cc(OC)c(OC)c(OC)c2)cc1O`: the Potency in experiment [1] is 0.0148 µM (active); in experiment [2], 0.0118 µM (active); in experiment [3], 0.0132 µM (active).
Regarding `CN(C)CCCOc1ccc(-c2ccc3ncc4c(c3c2)n(C2CCOCC2)c(=O)n4C)cn1`, the Potency in experiment [5] was 7.23 µM (active); in experiment [6], 4.07 µM (active); in experiment [7], 2.57 µM (active).
As for `CC(C)c1cnn2c(NCc3ccccc3)cc(NCCCCCCN)nc12`, the Potency in experiment [5] is 23.5 µM (active); in experiment [6] it was 18.6 µM (active).
As for `Cc1cc(Nc2ncnc3ccc(NC4=NC(C)(C)CO4)cc23)ccc1Oc1ccn2ncnc2c1`, in experiment [1], the Potency is 20.9 µM (active). Further, the Potency entry in experiment [2] was “inactive”.
In the case of `COC(=O)[C@H]1[C@@H](O)[C@@]2(O)c3c(OC)cc(O[C@@H]4O[C@@H]([C@@H](O)CO)CO[C@H]4OC)cc3O[C@@]2(c2ccc(OC)cc2)[C@@H]1c1ccccc1`, the viability in experiment [1] is 77.8%. Also, the Potency entry in experiment [3] is “inactive”.
Consider `COc1ccc2nc(S(=O)Cc3ncc(C)c(OC)c3C)[nH]c2c1` (stereo unspecified), for which the viability in experiment [1] was 95.9%. For the same molecule, the Potency entry in experiment [2] is “inactive”.
Turning to `Nc1nc(OC(c2ccc(-c3cccc(F)c3)cc2)C(F)(F)F)cc(-c2ccc(C[C@H](N)C(=O)O)cc2)n1` (stereo partly specified), the viability in experiment [1] is 120%. In experiment [4], the Potency entry is “inactive”.
